# Hit rate of the full screen: of about 2,400 compounds, about 2,200 (92%) were called active.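 How the source made its calls: active means mean inhibition over triplicate runs exceeds the cutoff derived for the earlier primary screen (cut at about 25% in these data); inactive means the rest.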 The set was probably picked from earlier hits. Some of the results follow.
# Molecular target: Platelet-activating factor acetylhydrolase IB subunit alpha2 (Homo sapiens) (UniProt P68402)
# Assay: inhibition of human PAFAH1B2 catalytic subunit – biochemical, fluorescence polarization, FP-rhodamine probe, triplicate, confirmation (AID 493034);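 further: 0% = enzyme with DMSO and 100% = wells lacking PAFAH1B2 protein; inhibitors lower polarization by leaving the probe unbound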
# Conditions: recombinant PAFAH1B2, FP-rhodamine probe fluorescence polarization; at 3.39 µM; hits give high values
# Chain of Platelet-activating factor acetylhydrolase IB subunit alpha2 (Homo sapiens) (P68402 whole entry, looked up): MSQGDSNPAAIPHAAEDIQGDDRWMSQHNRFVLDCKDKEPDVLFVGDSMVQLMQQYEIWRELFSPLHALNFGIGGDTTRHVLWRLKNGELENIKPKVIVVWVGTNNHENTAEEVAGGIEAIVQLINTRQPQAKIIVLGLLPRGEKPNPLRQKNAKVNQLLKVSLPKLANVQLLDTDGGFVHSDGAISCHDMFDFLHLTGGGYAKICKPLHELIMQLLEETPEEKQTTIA
row,Compound,inhibition
1,Nc1ccc(CSc2ccc(Cl)cc2)cc1,21.7% (inactive)
2,Cc1ccc(CNC(=O)Nc2ccc(Cl)cc2)cc1,1.92% (inactive)
3,O=C(C[C@@H]1C/C=C\C[C@@H](Cc2ccc(F)cc2)C(=O)OC[C@@H]2CCCN2C1=O)NCCO,26.9% (active)
4,O=C(NNC(=O)C12CC3CC(CC(C3)C1)C2)c1cccc([N+](=O)[O-])c1,18.9% (inactive)
5,Cc1ccc(S(=O)(=O)N2[C@@H](c3ccc(C(C)(C)C)cc3)C(C(=O)O)=CC[C@H]2c2ccc(C(C)C)cc2)cc1,89.3% (active)
6,Cc1cc(NC(=S)N(Cc2ccc(Br)cc2)Cc2ccc(C(=O)O)cc2)ccc1Cl,1.23% (inactive)
7,CCNC(=S)NNC(=O)c1cc(-c2cccc(C)c2)nc2ccccc12,14.3% (inactive)
8,COc1cc(/C=N/NC(=O)c2cc(C34CC5CC(CC(C5)C3)C4)[nH]n2)ccc1O,24.7% (active)
9,N#Cc1c(N)[nH]c2ccc(Sc3ccccc3)cc12,33.8% (active)
10,O=C(CSc1nc(C2CC2)nc2ccccc12)Nc1ccc2c(c1)OCCO2,1.2% (inactive)
11,O=C(C[C@H]1C/C=C\C[C@@H](Cc2ccc(F)cc2)C(=O)OC[C@H]2CCCN2C1=O)N[C@@H](CO)Cc1ccccc1,35.2% (active)
12,O=C(O)C/C(=C\c1cc2c(cc1Br)OCO2)c1nc2ccccc2s1,22.2% (inactive)
13,COc1ccc(S(=O)(=O)Nc2ccc3c(c2)C(=O)N([C@@H](C)CO)C[C@H](C)[C@H](CN(C)S(=O)(=O)c2ccc(F)cc2)O3)cc1,22.2% (inactive)
14,O=S(=O)(Oc1ccccc1N1CCCCC1)c1ccccc1,14.5% (inactive)
15,CCCCn1c(N)c(N(CC(C)C)C(=O)CN2C(=O)NC3(CCC(C(C)(C)CC)CC3)C2=O)c(=O)[nH]c1=O (configuration not stated),16.4% (inactive)
16,NS(=O)(=O)c1cccc(NC(=O)CC23CC4CC(C2)CC(CC(=O)Nc2cccc(S(N)(=O)=O)c2)(C4)C3)c1,27.4% (active)
17,Cc1ccc(C)c(Cn2nnc3c(=O)[nH]c(C(=O)NCC4CCCO4)nc32)c1 (configuration not stated),5.01% (inactive)
18,Cc1ccc(NS(=O)(=O)c2cc([N+](=O)[O-])ccc2NNC(=S)Nc2cccc(Cl)c2)c(C)c1,30.2% (active)
19,CCc1ccc(C2CC(c3ccc(Cl)cc3)n3nc(N)nc3N2)cc1 (configuration not stated),30.1% (active)
20,COc1ccc(CCN(C)Cc2c(O)ccc3cc(Br)ccc23)cc1OC,14.9% (inactive)
21,O=C1C(=O)C(c2ccccc2)C(=O)C1c1ccccc1 (configuration not stated),25.4% (active)
22,O=C1NC[C@H](c2ccccc2)OC(=O)[C@H](Cc2ccc(F)cc2)C/C=C\C[C@H]1CC(=O)N(CCO)Cc1ccccc1,49.6% (active)
23,Cc1nc2ccccn2c1-c1ccnn1S(=O)(=O)c1ccc(F)cc1,22.7% (inactive)
24,CC(NC(=O)c1ccc([N+](=O)[O-])o1)C12CC3CC(CC(C3)C1)C2 (configuration not stated),18% (inactive)
25,O=C(CSc1ncn[nH]1)NCCc1ccc(Cl)cc1,18.2% (inactive)
26,CN(C(=O)CSc1nc(-c2ccc(C(C)(C)C)cc2)c(C#N)c(=O)[nH]1)C1CCCCC1,20.1% (inactive)

row,Compound,inhibition
1,O=C(CN1CCN(S(=O)(=O)c2ccc(Cl)cc2)CC1)c1ccc(O)c(O)c1,33.2% (active)
2,O=C(NNC(=O)C1CCN(S(=O)(=O)c2ccc(Cl)cc2)CC1)c1ccccc1,24% (inactive)
3,CCC[C@@H]1CCCO[C@@](C(=O)NCc2ccccn2)(C(F)(F)F)C1,20% (inactive)
4,CC(=O)NN1C(=O)/C(=C/c2ccc(C(C)C)cc2)SC1=S,28.4% (active)
5,NC(=O)CSc1ccc(Br)cc1,39.5% (active)
6,O=C(COc1ccc2c(-c3ccccc3)cc(=O)oc2c1)N[C@@H](Cc1c[nH]c2ccc(O)cc12)C(=O)O,55.4% (active)
7,Cc1ccc(-n2cccc2/C=C2\C(=N)N3N=C(c4ccco4)SC3=NC2=O)cc1,38.1% (active)
8,O=c1[nH]c2c(s1)C(c1ccco1)C1C3CCC(C3)C1S2 (configuration not stated),51.9% (active)
9,CCCCCCCCN1[C@@H](CC(=O)O)c2ccc(C(F)(F)F)cc2S1(=O)=O,21.7% (inactive)
10,CC(Sc1ccc(Br)cc1)C(N)=O (configuration not stated),27.6% (active)
11,O=C1OC(c2ccccc2)=N/C1=C/c1cccc(OC(=O)c2cccs2)c1,15.5% (inactive)
12,Cc1ccc(OCCC(=O)OCC(=O)NC2CCCC(C)C2C)cc1 (configuration not stated),21.5% (inactive)
13,CC(NC(=O)COC(=O)C12CC3CC(CC(Br)(C3)C1)C2)c1ccccc1 (configuration not stated),31% (active)
14,CC1CCN(S(=O)(=O)c2ccc(NC(=O)Cc3cccs3)cc2)CC1,19.6% (inactive)
15,O=[N+]([O-])c1ccc(O)c(/C=N/Nc2nc3ccccc3[nH]2)c1,28.4% (active)
16,O=C(CCN1C(=O)/C(=C/c2ccccc2F)SC1=S)N[C@@H](CO)Cc1ccccc1,60.2% (active)
17,Cc1c(NC(=O)CCSc2ccc(Cl)cc2)c(=O)n(-c2ccccc2)n1C,24% (inactive)
18,COc1cccc(/C=N/Nc2ccc(S(=O)(=O)Nc3ccccc3C(=O)O)cc2[N+](=O)[O-])c1O,20.4% (inactive)
19,Cc1ccc(S(=O)(=O)Oc2ccc(/C=C3/C(=N)N4C(=NC3=O)SN=C4S(C)(=O)=O)cc2)cc1,50% (active)
20,CN1CCN(S(=O)(=O)c2ccc(Sc3nnnn3-c3ccccc3)c([N+](=O)[O-])c2)CC1,41.1% (active)
21,C[C@@H]1CN([C@H](C)CO)C(=O)c2cccc(NC(=O)NC3CCCCC3)c2O[C@@H]1CN(C)C(=O)Nc1ccc(C(F)(F)F)cc1,55.7% (active)
22,O=C(O)CCCN1C(=O)C2C3CC(C2C1=O)C1C(c2ccccc2)c2sc(=O)[nH]c2SC31 (configuration not stated),74% (active)
23,Cn1nc(C(=O)NCCc2ccc(Cl)cc2)c2c1-c1ccccc1S(=O)(=O)C2,23.3% (inactive)
24,O=C(Cc1ccc(Br)cc1)c1ccc(O)cc1O,70.8% (active)
25,O=C(N/N=C/c1cc([N+](=O)[O-])ccc1O)NC12CC3CC(CC(C3)C1)C2,79.6% (active)
26,O=C(CCl)N(c1ccccc1)C1CCCCC1,29.2% (active)

row,Compound,inhibition
1,C=C[C@]1(C)C=C2CC[C@H]3[C@@](C)(CCC[C@@]3(C)C(=O)O)[C@@H]2CC1,30.9% (active)
2,CCOC(=O)c1sc(N(Cc2ccccc2)C(=O)COC(=O)c2ccccc2O)nc1C,1.5% (inactive)
3,CC(C(=O)O)N1C(=O)C2C3CC(C2C1=O)C1C(c2ccccc2)c2sc(=O)[nH]c2SC31 (configuration not stated),43.1% (active)
4,O=C(/C=C/c1ccc(F)cc1)NC(=S)NNC(=O)[C@H]1C[C@@H]1c1ccccc1,47.2% (active)
5,CC(C)(C)[C@@H]1COC(=O)[C@H](Cc2ccc(F)cc2)C/C=C\C[C@@H](CC(=O)NCCO)C(=O)N1,17.5% (inactive)
6,COc1cc(C(=O)O[C@H]2CC(C)=CC[C@@]3(C)CC[C@@](O)(C(C)C)[C@H]23)ccc1O,23.9% (inactive)
7,O=C(NCC(c1ccco1)N1CCCCC1)c1ccc(COc2ccc(Cl)cc2)cc1 (configuration not stated),20% (inactive)
8,S=c1[nH]nc(-c2ccc(Cl)cc2)n1Cc1ccccc1,32% (active)
9,C=C1C(=O)[C@@]23[C@H](O)C[C@@H]4C(C)(C)CC[C@H](O)[C@]4(C)[C@@H]2C[C@H](O)[C@@H]1[C@H]3O,69.2% (active)
10,C[C@H]1CN([C@@H](C)CO)C(=O)c2cccc(NC(=O)Nc3ccc(C(F)(F)F)cc3)c2O[C@@H]1CN(C)C(=O)Nc1ccc(F)cc1,57% (active)
11,O=C(O)c1ccccc1C(=O)NCCc1c(C(=O)O)[nH]c2ccc(Cl)cc12,26% (active)
12,Cc1ccc(S(=O)(=O)N2[C@@H](c3ccc(C(C)(C)C)cc3)C(C(=O)O)=CC[C@H]2c2ccc(Cl)c(Cl)c2)cc1,58.5% (active)
13,Cc1ccc(S(=O)(=O)Nc2ccc(S(=O)(=O)NCC3CCCO3)cc2)cc1 (configuration not stated),23.3% (inactive)
14,CC(Oc1ccc2c(-c3ccccc3)cc(=O)oc2c1)C(=O)N[C@H](Cc1c[nH]c2ccccc12)C(=O)O (some centres not stated),64.3% (active)
15,Clc1ccc(SCCn2ccnc2)cc1,37.8% (active)
16,CC(=O)Nc1ccc(NC(=O)C(C)OC(=O)C2(c3ccc(F)cc3)CCCC2)cc1 (configuration not stated),23.3% (inactive)
17,CC(/C=C1\SC(=S)N(NS(=O)(=O)c2ccccc2)C1=O)=C\c1ccccc1,39.6% (active)
18,CCN(c1ccccc1)S(=O)(=O)c1cc(C(=O)O)ccc1C,45.1% (active)
19,O=C(OCCc1ccccc1)c1cc(O)c(O)c(O)c1,34.3% (active)
20,Nc1n[nH]c2c1C1(CCCCC1)Cc1ccccc1-2,22% (inactive)
21,CCC(Sc1nc(-c2cccc(OC)c2)c(C#N)c(=O)[nH]1)C(=O)Nc1nnc(C(C)C)s1 (configuration not stated),34.6% (active)
22,CC1CCC2C(C1)c1sc(=O)[nH]c1SC2(C)C (configuration not stated),55.2% (active)
23,CCC(C)c1c(N)n(S(=O)(=O)c2ccc(C)cc2)oc1=O (configuration not stated),23.5% (inactive)
24,Cc1ccc(S(=O)(=O)N2[C@@H](c3ccc(Br)cc3)C(C(=O)O)=CC[C@H]2c2ccc(Cl)c(Cl)c2)cc1,85.2% (active)
25,CC1CCN(S(=O)(=O)c2ccc(N/N=C(/C#N)C(N)=O)cc2)CC1,27.9% (active)
